# Test results taken from PubChem BioAssay (NCATS).
# Inconclusive results are not listed. Where a call stands in place of a potency, no number is given. Active and inactive are the calls of the source. The call rests on the fitted dose curve; in most records, active means well fitted curve in the direction sought with a large enough effect; inconclusive means small, poorly fitted or top-dose-only effect, or another doubt; inactive means no such curve, though single readings can be large; an effect the other way counts as inactive or inconclusive.
# Experiments:
# [1] = test system: MCC-13; assay: qHTS assay to identify novel small-molecules to repurpose for Merkel cell carcinoma treatment (AID 1296009); details: MCC and control cell lines, CellTiter-Glo viability, 72 h; series mostly up to 46 µM; further: nearly all actives have a fitted effect of over 60% in size
# How it was run: (§1)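 qHTS format: cells treated with library compounds in DMSO across 8 (NPC) or 11 (MIPE) concentrations. Readout after 72 hr at 37 degree celsius was CellTiter-Glo luminescence.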
# [2] = test system: MCC-26; assay: as above; details: MCC and control cell lines, CellTiter-Glo viability, 72 h; series mostly up to 46 µM
# How it was run: as §1
# [3] = test system: MKL-1; assay: as above; details: MCC and control cell lines, CellTiter-Glo viability, 72 h; series mostly up to 46 µM
# How it was run: as §1
# [4] = test system: MKL-2; assay: as above; details: MCC and control cell lines, CellTiter-Glo viability, 72 h; series mostly up to 46 µM
# How it was run: as §1
# [5] = test system: UISO; assay: as above; details: MCC and control cell lines, CellTiter-Glo viability, 72 h; series mostly up to 46 µM
# How it was run: as §1
# [6] = test system: WaGa; assay: as above; details: MCC and control cell lines, CellTiter-Glo viability, 72 h; series mostly up to 46 µM
# How it was run: as §1
# [7] = test system: JEG-3; assay: Primary qHTS to identify gynecologic anti-cancer compounds using libraries of approved drugs and bioactive compounds (AID 1345084); details: Gynecologic cancer cell panel viability, ATPlite luminescence, 48 h; series mostly up to 57.5 µM; further: nearly all actives have a fitted effect of over 55% in size
# How it was run: (§2)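 Cells, 1,000 per well, were allowed to settle for 16 h at 37 C before compound addition. Five concentrations were tested for 48 h, and viability was read by ATPlite luminescence after 15 min at room temperature.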
# [8] = test system: PA-1; assay: as above; details: Gynecologic cancer cell panel viability, ATPlite luminescence, 48 h; series mostly up to 57.5 µM
# How it was run: as §2
# [9] = test system: NIH3T3; assay: qHTS assay to identify novel small-molecules to repurpose for Merkel cell carcinoma treatment (AID 1296009); details: MCC and control cell lines, CellTiter-Glo viability, 72 h; at 44.8 µM (top of the series) unless noted; further: nearly all actives have a fitted effect of over 60% in size
# How it was run: as §1
# [10] = test system: Es-2; assay: Primary qHTS to identify gynecologic anti-cancer compounds using libraries of approved drugs and bioactive compounds (AID 1345084); details: Gynecologic cancer cell panel viability, ATPlite luminescence, 48 h; series mostly up to 57.5 µM; further: nearly all actives have a fitted effect of over 55% in size
# How it was run: as §2
# [11] = test system: HeLa; assay: as above; details: Gynecologic cancer cell panel viability, ATPlite luminescence, 48 h; series mostly up to 57.5 µM
# How it was run: as §2
# [12] = test system: Hek293T; assay: as above; details: Gynecologic cancer cell panel viability, ATPlite luminescence, 48 h, control line for the selectivity index; series mostly up to 57.5 µM
# How it was run: as §2
# [13] = test system: Tov112D; assay: as above; details: Gynecologic cancer cell panel viability, ATPlite luminescence, 48 h; series mostly up to 57.5 µM
# How it was run: as §2
# [14] = test system: CASKI; assay: as above; details: Gynecologic cancer cell panel viability, ATPlite luminescence, 48 h; series mostly up to 57.5 µM
# How it was run: as §2
# [15] = test system: OV90; assay: as above; details: Gynecologic cancer cell panel viability, ATPlite luminescence, 48 h; series mostly up to 57.5 µM
# How it was run: as §2
# [16] = test system: Tov-21-G; assay: as above; details: Gynecologic cancer cell panel viability, ATPlite luminescence, 48 h; series mostly up to 57.5 µM
# How it was run: as §2
# [17] = test system: C33A; assay: as above; details: Gynecologic cancer cell panel viability, ATPlite luminescence, 48 h; series mostly up to 57.5 µM
# How it was run: as §2
# [18] = test system: SKOV3; assay: as above; details: Gynecologic cancer cell panel viability, ATPlite luminescence, 48 h; series mostly up to 57.5 µM
# How it was run: as §2
# Potency means the concentration at half of the fitted maximal effect.
compound,measurement,setting,value
C[C@@H](Cc1cc2c(c(C(N)=O)c1)N(CCCO)CC2)NCCOc1ccccc1OCC(F)(F)F,Potency,[1],inactive
same,Potency,[2],inactive
same,Potency,[3],inactive
same,Potency,[4],inactive
same,Potency,[5],inactive
same,Potency,[6],inactive
same,Potency,[7],inactive
same,Potency,[8],31600 nM (active)
NC(=O)N1CCC(CC(=O)N2CCC([C@H]3c4ncc(Br)cc4CCc4cc(Cl)cc(Br)c43)CC2)CC1,Potency,[1],inactive
same,Potency,[2],inactive
same,Potency,[6],11800 nM (active)
Cc1onc(-c2ccccc2)c1C(=O)N[C@@H]1C(=O)N2[C@@H](C(=O)O)C(C)(C)S[C@@H]12,Potency,[1],inactive
same,Potency,[2],inactive
same,Potency,[3],inactive
same,Potency,[5],inactive
same,Potency,[6],inactive
COc1ccc(S(=O)(=O)Nc2cc(-c3c(O)ccc4ccccc34)c(O)c3ccccc23)cc1,Potency,[1],inactive
same,Potency,[2],inactive
same,Potency,[4],26400 nM (active)
same,outcome,[9],inactive
same,Potency,[5],166 nM (active)
Cc1cc(Nc2ncc3c(n2)N(C)C(=O)N(c2cc(NC(=O)c4cccc(C(F)(F)F)c4)ccc2C)C3)n(C)n1,Potency,[1],2090 nM (active)
same,Potency,[2],1180 nM (active)
same,Potency,[5],526 nM (active)
C[C@]12CC[C@@H]3c4ccc(O)cc4CC[C@H]3[C@H]1CC[C@H]2O,Potency,[1],inactive
same,Potency,[2],inactive
same,Potency,[4],inactive
COc1ccc2cc([S+]([O-])Cc3ncc(C)c(OC)c3C)nc2c1,Potency,[1],inactive
same,Potency,[2],inactive
same,Potency,[3],inactive
same,Potency,[6],inactive
CC(C)NC[C@@H](C(=O)N1CCN(c2ncnc3c2[C@H](C)C[C@H]3O)CC1)c1ccc(Cl)cc1,Potency,[1],inactive
same,Potency,[2],inactive
same,Potency,[4],1660 nM (active)
same,Potency,[6],2090 nM (active)
CC(=O)N[C@H]1[C@@H]([C@H](O)[C@H](O)CO)OC(C(=O)O)=C[C@@H]1N=C(N)N,Potency,[1],inactive
same,Potency,[2],inactive
same,Potency,[3],inactive
same,Potency,[4],inactive
same,Potency,[5],inactive
same,Potency,[6],inactive
Cn1cc(-c2cnn3c(N)c(Br)c([C@H]4CCCNC4)nc23)cn1,Potency,[1],inactive
same,Potency,[2],inactive
same,Potency,[4],1320 nM (active)
same,Potency,[6],1320 nM (active)
c1cc(N[C@@H]2CCNC2)nc(-c2cnc3ccc(-c4cn[nH]c4)cn23)c1,Potency,[1],inactive
same,Potency,[2],inactive
same,Potency,[3],8330 nM (active)
same,Potency,[4],7430 nM (active)
same,Potency,[5],16600 nM (active)
same,Potency,[10],inactive
same,Potency,[11],inactive
same,Potency,[12],inactive
same,Potency,[7],inactive
same,Potency,[8],10000 nM (active)
same,Potency,[13],14100 nM (active)
CC(C)C[C@H](NC(=O)[C@@H](NC(=O)c1cccc(-c2ccccc2)n1)[C@@H](C)O)B(O)O,Potency,[1],264 nM (active)
same,Potency,[2],148 nM (active)
same,Potency,[4],41.8 nM (active)
same,Potency,[6],83.3 nM (active)
same,Potency,[14],112 nM (active)
same,Potency,[10],251 nM (active)
same,Potency,[11],631 nM (active)
same,Potency,[12],316 nM (active)
same,Potency,[15],316 nM (active)
same,Potency,[16],112 nM (active)
COc1cccc2c1C(=O)c1c(O)c3c(c(O)c1C2=O)C[C@@](O)(C(=O)CO)C[C@@H]3O[C@H]1C[C@H](N)[C@H](OC2CCCCO2)[C@H](C)O1 (some centres undefined),Potency,[1],5260 nM (active)
same,Potency,[2],3720 nM (active)
same,Potency,[3],2640 nM (active)
same,Potency,[5],1660 nM (active)
same,Potency,[6],1660 nM (active)
C[C@H](NC(=O)C(C#N)=Cc1cccc(Br)n1)c1ccccc1,Potency,[1],inactive
same,Potency,[2],inactive
same,Potency,[3],inactive
same,Potency,[6],inactive
N#Cc1c(C2CCNCC2)cc(-c2c(O)cccc2OCC2CC2)nc1N,Potency,[1],inactive
same,Potency,[2],inactive
same,Potency,[3],inactive
same,Potency,[17],inactive
same,Potency,[10],inactive
same,Potency,[11],inactive
same,Potency,[12],inactive
same,Potency,[15],inactive
same,Potency,[16],14100 nM (active)
same,Potency,[13],inactive
CC(Cc1ccc(O)c(O)c1)(NN)C(=O)O (centres undefined),Potency,[1],inactive
same,Potency,[2],inactive
same,Potency,[3],inactive
same,Potency,[5],inactive
same,Potency,[6],inactive
O=C(C=Cc1ccc(CN(CCO)CCc2c[nH]c3ccccc23)cc1)NO,Potency,[1],1660 nM (active)
same,Potency,[2],1180 nM (active)
same,Potency,[3],418 nM (active)
same,Potency,[4],105 nM (active)
same,Potency,[5],1180 nM (active)
same,Potency,[6],105 nM (active)
COc1cccc2c1C(=O)c1c(O)c3c(c(O)c1C2=O)C[C@@](O)(C(=O)CO)C[C@@H]3O[C@H]1C[C@H](N)[C@@H](O)[C@H](C)O1,Potency,[1],5900 nM (active)
same,Potency,[2],2350 nM (active)
same,Potency,[3],166 nM (active)
same,Potency,[6],93.5 nM (active)
CC(=O)OC[C@@H]1O[C@@H](n2ccc(=O)[nH]c2=O)[C@H](OC(C)=O)[C@H]1OC(C)=O,Potency,[1],inactive
same,Potency,[2],inactive
same,Potency,[3],inactive
same,Potency,[5],inactive
same,Potency,[6],inactive
O=C1c2cccc(O)c2C(=O)c2c(O)cc(CO)cc21,Potency,[1],inactive
same,Potency,[2],inactive
same,Potency,[3],inactive
same,Potency,[4],inactive
same,Potency,[5],inactive
same,Potency,[6],inactive
CC(C)c1cc(C(C)C)c(CC(=O)NS(=O)(=O)Oc2c(C(C)C)cccc2C(C)C)c(C(C)C)c1,Potency,[1],inactive
same,Potency,[2],inactive
same,Potency,[3],inactive
same,Potency,[4],inactive
same,Potency,[6],inactive
same,Potency,[17],inactive
same,Potency,[14],inactive
same,Potency,[10],inactive
same,Potency,[7],inactive
same,Potency,[15],inactive
same,Potency,[18],inactive
same,Potency,[16],inactive
same,Potency,[13],inactive
Cc1cnc(Nc2ccc(N3CCN(C)CC3)cc2)nc1Nc1cccc(S(=O)(=O)NC(C)(C)C)c1,Potency,[1],16600 nM (active)
same,Potency,[2],8330 nM (active)
same,Potency,[3],10500 nM (active)
same,Potency,[4],10500 nM (active)
same,Potency,[6],11800 nM (active)
